Among all 420,000 compounds or so, about 50,000 (12%) were called active. Inconclusive results (about 26%) are left out. This excerpt belongs to a sample that is enriched for actives. Unmarked numbers belong to inactive results. Calls come from the whole dose curve; as a rule, active = well fitted inhibition curve with a large enough effect; inconclusive = small, poorly fitted or top-dose-only effect; inactive = flat fitted curve, though single readings scatter.
Experiment: qHTS for Inhibitors of human tyrosyl-DNA phosphodiesterase 1 (TDP1): qHTS in cells in presence of CPT; note: nearly all actives have a fitted effect of over 55% in size
Settings: chicken DT40 Tdp1-/-;hTDP1 cells + 20 nM CPT, ATP luminescence, 48 h; series mostly up to 46.2 µM; activity change, negative = growth inhibition: at the top concentration
Procedure, shortened: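 Chicken DT40 Tdp1-/- cells stably complemented with human TDP1 were seeded at 400 cells/well in medium containing 20 nM camptothecin, exposed to pin-transferred compounds, and grown at 37 °C for at least 48 hr. Viability was read as ATP luminescence.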
% is set by controls: 0 for no effect and ±100 for the full control effect; potency is the fitted concentration of half-maximal effect.

Row | SMILES | activity change, negative = growth inhibition | Potency
1 | NC(=O)Cn1nc([N+](=O)[O-])nc1Oc1ccc(Br)cc1 | -25.2% (inactive) | 
2 | COC(=O)c1ccc(CNC(=O)Cn2cc(C)c(=O)[nH]c2=O)cc1 | 0.751% (inactive) | 
3 | COc1ccc(C)cc1N(C(=O)Cn1nnc(-c2ccc(C)o2)n1)C(C(=O)NC1CCCC1)c1ccncc1 (stereo not drawn) | 12.6% (inactive) | 
4 | CCN(CC)S(=O)(=O)c1cccc(-c2n[nH]c(=S)n2/N=C/c2ccc(C(=O)OC)cc2)c1 | -16.5% (inactive) | 
5 | COc1ccc(CNC(=O)C2CCN(C(=O)c3ccco3)CC2)cc1 | -4.73% (inactive) | 
6 | C[C@]12c3[nH]c4ccc(Cl)cc4c3CCN1C(=O)[C@@H](CC(=O)NCCCn1ccnc1)C[C@@H]2C(=O)N1CCOCC1 | -15.4% (inactive) | 
7 | CCOC(=O)C1CCN(C(=O)CC2C(=O)N(Cc3ccccc3)C(C)c3nc4ccccc4n32)CC1 (stereo not drawn) | -26.1% (inactive) | 
8 | CN(Cc1ccccn1)Cc1nc(-c2ccc(Cl)cc2)no1 | -0.996% (inactive) | 
9 | CCOc1cc(/C=C2\C(=N)N3N=C(C)SC3=NC2=O)ccc1OCCOc1ccccc1 | 12.4% (inactive) | 
10 | Cc1nn(Cc2ccccc2)c(C)c1NS(=O)(=O)c1ccccc1 | 8.74% (inactive) | 
11 | CCOC(=O)C1CCN(c2ncnc3c2c(-c2ccccc2)cn3-c2ccc(C)cc2)CC1 |  | 20.6 µM (active)
12 | COc1ccc(CCNC(=O)CCC(=O)NC2CCCCC2)cc1OC | -17.8% (inactive) | 
13 | O=[N+]([O-])c1ccccc1/C=C/CN1CCC(O)CC1 | -8.2% (inactive) | 
14 | Cc1cccc(N2CCN(c3ccc(C(N)=O)cc3[N+](=O)[O-])CC2)c1C | 5.49% (inactive) | 
15 | O=C(NCc1ccccc1Cl)C1CCN(S(=O)(=O)c2cccc3nonc23)CC1 | 22.7% (inactive) | 
16 | CN1CN(C)c2ccc([N+](=O)[O-])c3cccc1c23 | 0.252% (inactive) | 
17 | CCC(C)c1ccc(NC(=O)COC(=O)C2CCCC2)cc1 (stereo not drawn) | 8.46% (inactive) | 
18 | Cn1cc[n+](C)c1COc1ccc(C=O)cc1 | -5.51% (inactive) | 
19 | O=C(OCC(=O)N1CCN(C(=O)c2ccco2)CC1)c1ccc(Cl)c(Cl)c1 | -19.4% (inactive) | 
20 | CC(=O)Nc1ccc(S(=O)(=O)NC(C)C(=O)OCC(=O)NC2CCCC2)cc1 (stereo not drawn) | -4.92% (inactive) | 
21 | COc1ccc(C2CC(c3ccc(C)cc3)Nc3nc(N)nn32)cc1 (stereo not drawn) | -9.25% (inactive) | 
22 | COc1ccc(NC(=O)CN(C)C(=O)Cc2coc3cc(C)c(C)cc23)cc1 | -2.55% (inactive) | 
23 | CC(C)N(C)C(=O)CCc1nnc(CCc2c[nH]c3ccccc23)o1 | -6.4% (inactive) | 
24 | CCOC(=O)c1cc(S(=O)(=O)NCCc2ccc(OC)c(OC)c2)cn1C | 0.651% (inactive) | 
25 | O=C(Cc1ccccn1)c1ccc(O)cc1O | -7.64% (inactive) | 
26 | CN(c1ccc(O)cc1)c1nc(-c2cccnc2)cs1 | -24.2% (inactive) | 
27 | N#Cc1cccc(-c2nc3cnc(N4CCNCC4)nc3n(C3CC3)c2=O)c1 |  | 5.17 µM (active)

Row | SMILES | activity change, negative = growth inhibition | Potency
28 | CC(C)(C)NC(=O)C(CCc1ccccc1)n1c(=O)c(-c2ccccc2)nc2ccccc21 (stereo not drawn) |  | 5.17 µM (active)
29 | C=CCOc1cccc(C2NC(=O)c3ccccc3O2)c1 (stereo not drawn) | 1.33% (inactive) | 
30 | COc1ccc(NC(=O)c2ccc(C#CC(C)(C)O)cc2)cc1 | -14% (inactive) | 
31 | O=C(c1cccc(Cl)c1)N1CCN(Cc2ccccc2)CC1 | -11.1% (inactive) | 
32 | Cc1nc(Nc2ccccc2F)c2nnn(Cc3ccccc3Cl)c2n1 | -15.9% (inactive) | 
33 | O=C(CSc1nc2ccccc2s1)Nc1ccc(C(=O)O)cc1 | 7.64% (inactive) | 
34 | CCCNC(=O)C[C@@H]1CC[C@@H]2[C@H](COC[C@H](O)CN2C(=O)c2cc(Cl)cc(Cl)c2)O1 | 15.3% (inactive) | 
35 | O=C(CN1CCCCCC1)Nc1c(Cl)cc(Cl)cc1Cl | -25.1% (inactive) | 
36 | CC(NC(=O)CCCC1CCCCC1)c1ccc(S(N)(=O)=O)cc1 (stereo not drawn) | 9.33% (inactive) | 
37 | O=C(Nc1ccc(Cl)cc1)Nc1ccc(Oc2cccnc2)nc1 |  | 18.4 µM (active)
38 | Cc1ccc(C)c2[nH]c(=O)c(CCNC(=O)CC(C)C)cc12 | 10.6% (inactive) | 
39 | Cc1ccc(NC(=O)CCCNC(=O)c2ccc(Cl)cc2)cc1S(=O)(=O)N1CCOCC1 | -28.1% (inactive) | 
40 | COc1cccc(-c2sc3ccc(OC)cc3c2-c2ccc(OCCN3CCCCC3)cc2)c1 |  | 18.4 µM (active)
41 | CC1(C)C2CC=C(/C=N/NC(=O)C3CC3)C1C2 (stereo not drawn) | 0.0459% (inactive) | 
42 | CCCCc1c(-c2ccc(Cl)cc2)ncn1CCc1ccccc1OC |  | 4.61 µM (active)
43 | O=C(O)c1cc(S(=O)(=O)NC2CCCc3ccccc32)ccc1O (stereo not drawn) | 33.7% (inactive) | 
44 | O=C(NCCC1CCCCN1S(=O)(=O)c1ccccc1)C(=O)NCC1CCCO1 (stereo not drawn) | 5.7% (inactive) | 
45 | O=C(CCc1ccccc1)NNc1ccc(F)cc1 | -27.2% (inactive) | 
46 | Cc1cccc(C(=O)Nc2ccc(Oc3cnccn3)cc2)c1 | -11.8% (inactive) | 
47 | COc1cc(NC(=O)c2ccc(CNc3c(N4CCCC4)c(=O)c3=O)cc2)cc(OC)c1OC | 1.21% (inactive) | 
48 | CCn1cc(C(=O)N2CCN(c3cc(Cl)ccc3C)CC2)c(=O)c2cc(S(=O)(=O)N3CCCC3)ccc21 |  | 23.1 µM (active)
49 | CC(C)n1cnc2c(NCc3ccccc3)cc(OCC3CCN(C)CC3)cc21 |  | 20.6 µM (active)
50 | COc1cc(OC)c(NC(=O)Cc2ccc(-n3c(C)nc4cccnc43)cc2)cc1Cl |  | 23.1 µM (active)
51 | CCOC(=O)CN1C(=O)C(O)(CC(=O)c2ccccn2)c2ccccc21 (stereo not drawn) |  | 5.8 µM (active)
52 | CCC1(C2CCN(Cc3cccnc3)CC2)NC(=O)N(CC2COc3ccccc3O2)C1=O (stereo not drawn) | -5.78% [at 9.04 µM] | 
53 | O=C(COC(=O)c1ccccn1)Nc1cccc2ccccc12 | 1.49% (inactive) | 
